In PubChem BioAssay (NCI):
About 83,000 compounds went through this panel and 20% of them were active in at least one assay; those are over-represented in the sample as a whole.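 A percent growth of 40 corresponds to 60% growth inhibition; 0 means no net growth; -100 means all cells died. Active threshold: below 10.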 Active and inactive are the calls of the source.

Test system: SNB-19 CNS
Experiment: NCI-60 one-dose screen, 48 h (100 = growth as untreated, 0 = no growth, -100 = all killed)
Details: 10 µM unless noted
Procedure: Growth inhibition of the SNB-19 human tumor cell line is measured as a screen for anti-cancer activity. Cells are grown in 96 well plates and exposed to the test compound for 48 hours. Compounds are tested at a single concentration, which is 10^-5 M for most compounds. The reported endpoint is percent growth (GI% or GIPRCNT), where numbers from 0 - 100% represent growth inhibition, and numbers from -100% - 0 represent cell death. For example, a value of 40 represents 60% growth inhibition. A value of 0 means no net growth occurred over the course of the experiment. A value of -40 indicates 40% of cells at the beginning of the experiment died by the end of the experiment. A value of -100 means all cells are dead at the end of the experiment.
NCI-60 Human Tumor Cell Lines Screen was performed using the standard one-dose NCI protocol, which is described in more detail at https://dtp.cancer.gov/discovery_development/nci-60/default.htm.
Compounds with GIPRCNT values below 10 were considered active. Activity score was based on GIPRCNT using the following formula: […]
Score is 0 for GIPRCNT values of 100 or above, 50 for GIPRCNT values of 0, and 100 for GIPRCNT values of -100.

| SMILES | growth |
| --- | --- |
| C=C1C(=O)O[C@H]2[C@H]1CC/C(COC(=O)CCCCC(=O)OC/C1=C/CC[C@@]3(C)O[C@H]3[C@H]3OC(=O)C(=C)[C@@H]3CC1)=C\CC[C@@]1(C)O[C@@H]21 | 89.9% (inactive) |
| C=C1C(=O)O[C@H]2[C@H]1CC/C(COC(=O)CCCCCCCC(=O)OC/C1=C/CC[C@@]3(C)O[C@H]3[C@H]3OC(=O)C(=C)[C@@H]3CC1)=C\CC[C@@]1(C)O[C@@H]21 | 55% (inactive) |
| CCSc1nc(Cl)c(C#N)c(-c2ccc(F)cc2)n1 | 92.7% (inactive) |
| CCCCCCC/C=C/[C@H]1O[C@]23C(=O)C[C@@]4(C[C@@H](OC5OC(CO)C(O)C(O)C5O)C[C@@H]4[C@H]2C=C1C)OC3=O (stereo not given in full) | 21.2% (inactive) |
| Nc1ccc2c(c1)C(=O)C(=O)c1c-2nc2ccccn12 | 9.2% (active) |
| COc1ccc(C(=O)c2cc(OC)c(C)c(OC)c2)cc1OC(=O)CCl | 28.4% (inactive) |
| Oc1ccccc1-c1nc2c3ccccc3c3ccccc3c2o1 | 95.7% (inactive) |
| Cc1c(O)c(=O)ccn1-c1nc2ccccc2s1 | 110% (inactive) |
| Cc1cccc(NC(=O)c2sc3nc4c(cc3c2N)CN(Cc2ccccc2)CC4)c1C | 34.3% (inactive) |
| O=C(CCc1nnco1)c1nc2ccc([N+](=O)[O-])cc2[nH]1 | 108% (inactive) |
| COCCc1n(Cc2ccc3ccccc3c2)c2ccccc2[n+]1Cc1ccc2ccccc2c1 | -73.8% (active) |
| NS(=O)(=O)c1ccc(N2Cc3cc(Cl)ccc3OC3=C2C(=O)N(CC2CCCCC2)C3=O)cc1 | -6.19% (active) |
| COc1cccc(NC(=O)Nc2ccc(Oc3ncnc4[nH]c(C)c(C)c34)cc2)c1 | 89.7% (inactive) |
| Nc1c(C(=O)Nc2cccc3ccccc23)sc2nc3c(cc12)CCCCCC3 | 27.8% (inactive) |
| CN(C)CCCn1c2c(c3cc(-c4cccc(S(N)(=O)=O)c4)ccc3c1=O)C(=O)c1ccccc1-2 | 64.8% (inactive) |
| C#Cc1ccccc1NC(=O)c1sc2nc3c(cc2c1N)CCCCC3 | 109% (inactive) |
| Cc1ccc(C2=N[C@H]3CCC[C@@H]3N(c3ccccc3)C(C(Cl)Cl)=N2)cc1 | 113% (inactive) |
| COc1ccc(NC(=O)c2sc3nc(C)c(C(C)=O)cc3c2N)cc1 | 96.1% (inactive) |
| COc1ccc(-n2cc(-c3ccc(Cl)c(Cl)c3)[nH]c2=O)cc1OC | 90.9% (inactive) |
| COc1ccc(NC(=O)Nc2ccc(Nc3nc(C)cc(Nc4ccc(C)cc4)n3)cc2)cc1 | -69.2% (active) |

| SMILES | growth |
| --- | --- |
| CCOC(=O)c1cnn(-c2nc(-c3ccc(F)cc3)c(C#N)c(N3CCOCC3)n2)c1N | 95.1% (inactive) |
| COc1ccc2c(c1)/C(=C1\S/C(=N/c3nnc(C)s3)NC1=O)C(=O)N2Cc1ccc(Cl)cc1 | 35.7% (inactive) |
| c1ccc(Sc2ncccn2)nc1 | 89.9% (inactive) |
| C[C@H]1[C@H](C)CC[C@]2(C(=O)OCCOCCOCC[P+](c3ccccc3)(c3ccccc3)c3ccccc3)CC[C@]3(C)C(=CC[C@@H]4[C@@]5(C)CC[C@H](OC(=O)C(Cl)Cl)C(C)(C)[C@@H]5CC[C@]43C)[C@H]12 | 20.4% (inactive) |
| COc1ccc2[nH]c(=O)c(/C=C/C(=O)c3ccccc3OC)cc2c1 | 17% (inactive) |
| COc1cccc2c1-c1ccccc1C2=O | 29% (inactive) |
| COC(=O)/C=C/c1cc(OC)c2c(c1)[C@@H](C(=O)OC)[C@H](c1ccc(OC)c(OC)c1)O2 | 35% (inactive) |
| CC(=O)Nc1c(C(=O)Nc2ccccc2)sc2nc3c(cc12)C(OC(C)=O)CCC3 (stereo not given) | 95.8% (inactive) |
| COc1cc(C2=NN(c3ccccc3)C(c3cccc(Nc4ccnc5cc(C(F)(F)F)ccc45)c3)C2)cc(OC)c1OC (stereo not given) | 92.8% (inactive) |
| O=C1CC(c2ccc(O)c(O)c2)Oc2cc(O)c([C@@H]3O[C@H](CO)[C@@H](O)[C@H](O)[C@H]3O)c(O)c21 (stereo not given in full) | 102% (inactive) |
| COc1ccc2oc(=O)cc(-c3nc4ccc(N)cc4[nH]3)c2c1 | 90.9% (inactive) |
| COc1ccc2[nH]c3nc4cnccc4cc3c2c1 | 105% (inactive) |
| CCCn1c2cc(OCc3cn(-c4ccc(Cl)cc4)nn3)ccc2c2ccnc(C)c21 | 80.6% (inactive) |
| Nc1ccc(C2=NN(C(=O)c3cc(-c4ccc(Cl)cc4)nc4ccccc34)C(c3ccc(Cl)cc3)C2)cc1 (stereo not given) | 30.5% (inactive) |
| C#C[C@@]1(O)[C@@H](CO)O[C@@H](n2cc(Br)c3c(N)ncnc32)[C@@H]1O | 2.58% (active) |
| CCOC(=O)NC(Cc1ccccc1)c1ccccc1 (stereo not given) | 104% (inactive) |
| Nc1ccccc1NC(=O)c1ccc(CSc2nc(N3CCOCC3)c3cccn3n2)cc1 | 32.7% (inactive) |
| C[C@H]1[C@H](C)CC[C@]2(C(=O)OCCCC[P+](c3ccccc3)(c3ccccc3)c3ccccc3)CC[C@]3(C)C(=CC[C@@H]4[C@@]5(C)CC[C@H](OC(=O)C(Cl)Cl)C(C)(C)[C@@H]5CC[C@]43C)[C@H]12 | -56.1% (active) |
| COc1cc(F)c(-c2nc3c(C)cccc3n2Cc2c(F)cccc2F)c(F)c1 | 91.6% (inactive) |
| COc1cc(/C=C/C(=O)c2ccc(NC(=O)CSc3nnc(-c4cc(OC)c(OC)c(OC)c4)n3-c3ccccc3)cc2)cc(OC)c1OC | 35.8% (inactive) |
